Test results reported in PubChem BioAssay (NCI).
Several values for one entry are separate records, joined by “and”; a condition that tells them apart may be missing. Equal entries are not always repeated. About 83,000 compounds went through this panel and 20% of them were active in at least one assay; those are over-represented in the sample as a whole.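 Each cell line was grown in a 96-well plate and treated with one concentration of compound for 48 hours. Values below 10 were considered active.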 Activity calls are given as the source filed them.

Legend:
Test in all cases: NCI-60 one-dose screen, 48 h (100 = growth as untreated, 0 = no growth, -100 = all killed)
Conditions in all cases: 10 µM unless noted
HCT-15 colon = tested on: HCT-15 colon
HT29 colon = tested on: HT29 colon
SNB-75 CNS = tested on: SNB-75 CNS
SNB-19 CNS = tested on: SNB-19 CNS
U251 CNS = tested on: U251 CNS
PC-3 prostate = tested on: PC-3 prostate
SK-MEL-5 melanoma = tested on: SK-MEL-5 melanoma
UACC-62 melanoma = tested on: UACC-62 melanoma
LOX IMVI melanoma = tested on: LOX IMVI melanoma
SK-MEL-28 melanoma = tested on: SK-MEL-28 melanoma

Measured: growth

Cc1ccc(C(=O)c2ccc(C)cc2)cc1
inactive: HCT-15 colon 99.8% and 102% | HT29 colon 95.4% and 102% | SNB-75 CNS 86.4% and 99.5% | SNB-19 CNS 86.9% and 105% | U251 CNS 94.1% and 105% | PC-3 prostate 95.8% and 92.5% | SK-MEL-5 melanoma 95.6% and 100% | UACC-62 melanoma 92.7% and 101% | LOX IMVI melanoma 100% and 90.4% | SK-MEL-28 melanoma 111% and 106%

OCCS
inactive: HCT-15 colon 104% | HT29 colon 97% | SNB-75 CNS 91.1% | SNB-19 CNS 108% | U251 CNS 95.3% | PC-3 prostate 99.8% | SK-MEL-5 melanoma 100% | UACC-62 melanoma 103% | LOX IMVI melanoma 96.2% | SK-MEL-28 melanoma 109%

NC1=NC(c2ccccc2)N=C(Nc2ccccc2)N1 (stereo not given)
inactive: HCT-15 colon 102% and 98.9% | HT29 colon 62.4% and 60.7% | SNB-75 CNS 53.1% and 12.8% | SNB-19 CNS 67% and 76% | U251 CNS 42.8% and 44.5% | PC-3 prostate 65.1% and 70.9% | SK-MEL-5 melanoma 69.6% and 35.6% | UACC-62 melanoma 89% | LOX IMVI melanoma 85.8% and 83% | SK-MEL-28 melanoma 87.8% and 102%

c1ccc2c[n+](Cc3ccc4ccccc4n3)ccc2c1
inactive: HCT-15 colon 106% | HT29 colon 57.2% | SNB-75 CNS 79.7% | SNB-19 CNS 71.2% | U251 CNS 55.4% | PC-3 prostate 50.9% | SK-MEL-5 melanoma 15.1% | UACC-62 melanoma 90% | LOX IMVI melanoma 88.8% | SK-MEL-28 melanoma 87.6%

NCCSSC/C=C\CSSCCN
inactive: HCT-15 colon 102% | HT29 colon 106% | SNB-75 CNS 91.6% | SNB-19 CNS 105% | U251 CNS 92.1% | PC-3 prostate 78.3% | SK-MEL-5 melanoma 97.2% | UACC-62 melanoma 105% | LOX IMVI melanoma 97.5% | SK-MEL-28 melanoma 115%

COc1ccc(-n2[nH]c3c(cnc4ccccc43)c2=O)cc1
inactive: HCT-15 colon 96.1% and 91.4% | HT29 colon 95.1% and 93.4% | SNB-75 CNS 98.1% | SNB-19 CNS 103% | U251 CNS 107% | PC-3 prostate 91.3% and 97.4% | SK-MEL-5 melanoma 100% and 98.7% | UACC-62 melanoma 95.9% and 87.9% | LOX IMVI melanoma 88% and 105% | SK-MEL-28 melanoma 108% and 100%

CCOC(C)=N
inactive: HCT-15 colon 105% | HT29 colon 102% | SNB-75 CNS 93.2% | SNB-19 CNS 104% | U251 CNS 104% | PC-3 prostate 99.3% | SK-MEL-5 melanoma 109% | UACC-62 melanoma 102% | LOX IMVI melanoma 100% | SK-MEL-28 melanoma 112%

CN(C)c1ccc(C(=N)c2ccc(N(C)C)cc2)cc1
active: HT29 colon 2.09% and 4.13% | SNB-75 CNS -30.8% and 8.36%
7.19% (active) and 22.7% (inactive): SK-MEL-5 melanoma
inactive: HCT-15 colon 23.5% and 20.9% | SNB-19 CNS 41.1% and 38.3% | U251 CNS 16.6% and 17.1% | PC-3 prostate 66% and 47.3% | UACC-62 melanoma 31.4% and 31.8% | LOX IMVI melanoma 28.9% and 33.9% | SK-MEL-28 melanoma 44% and 36%

O=C(O)C#Cc1ccc(Cl)cc1
inactive: HCT-15 colon 103% | HT29 colon 98.1% | SNB-75 CNS 85.6% | SNB-19 CNS 99.8% | U251 CNS 93.8% | PC-3 prostate 92% | SK-MEL-5 melanoma 96.1% | UACC-62 melanoma 95.7% | LOX IMVI melanoma 91.5% | SK-MEL-28 melanoma 107%

C(#CCN1CCOCC1)CCCN1CCOCC1
inactive: HCT-15 colon 91% and 99.6% | HT29 colon 106% and 105% | SNB-75 CNS 83.7% and 104% | SNB-19 CNS 107% and 108% | U251 CNS 102% and 98.7% | PC-3 prostate 99.9% and 93.2% | SK-MEL-5 melanoma 101% and 104% | UACC-62 melanoma 96.3% and 96.5% | LOX IMVI melanoma 102% and 99.6% | SK-MEL-28 melanoma 107% and 110%

CCC(C)NC(=O)c1ccccc1C (stereo not given)
inactive: HCT-15 colon 96.3% | HT29 colon 97.4% | SNB-75 CNS 76.8% | SNB-19 CNS 97.9% | U251 CNS 102% | PC-3 prostate 101% | SK-MEL-5 melanoma 91% | UACC-62 melanoma 100% | LOX IMVI melanoma 95.7% | SK-MEL-28 melanoma 94.3%

O=C1C2=C(Nc3cc(Cl)ccc3N2)OC1c1c[nH]c2ccc(COc3ccccc3)cc12 (stereo not given)
inactive: HCT-15 colon 82% | HT29 colon 86.4% | SNB-19 CNS 30.4% | U251 CNS 52.2% | PC-3 prostate 45.7% | SK-MEL-5 melanoma 81% | UACC-62 melanoma 68.7% | LOX IMVI melanoma 70.2% | SK-MEL-28 melanoma 94%
active: SNB-75 CNS -2.61%

CC(=O)Oc1cc(C(C)C)c(OCCN(C)C)cc1C
-90.7% (active) and 97.7% (inactive): U251 CNS
inactive: HCT-15 colon 105% and 104% | HT29 colon 110% and 115% | SNB-75 CNS 102% and 89.9% | SNB-19 CNS 105% and 98.2% | PC-3 prostate 92% and 103% | SK-MEL-5 melanoma 106% and 103% | UACC-62 melanoma 99.7% and 94% | LOX IMVI melanoma 94% and 102% | SK-MEL-28 melanoma 119% and 88.5%

C/C=C/C(=O)OCCCCCCCCCCCC
inactive: HCT-15 colon 123% | HT29 colon 92.6% | SNB-75 CNS 101% | SNB-19 CNS 85.2% | U251 CNS 98.6% | PC-3 prostate 101% | SK-MEL-5 melanoma 97.7% | UACC-62 melanoma 91.6% | LOX IMVI melanoma 106% | SK-MEL-28 melanoma 114%

CCOCCC(=O)O
inactive: HCT-15 colon 108% | HT29 colon 104% | SNB-75 CNS 93.3% | SNB-19 CNS 109% | U251 CNS 106% | PC-3 prostate 91.7% | SK-MEL-5 melanoma 96.1% | UACC-62 melanoma 102% | LOX IMVI melanoma 102% | SK-MEL-28 melanoma 109%

O=[N+]([O-])c1cccc(N=Cc2ccccc2)c1
inactive: HCT-15 colon 105% | HT29 colon 101% | SNB-75 CNS 96.7% | SNB-19 CNS 118% | U251 CNS 103% | PC-3 prostate 90.6% | SK-MEL-5 melanoma 104% | UACC-62 melanoma 103% | LOX IMVI melanoma 102% | SK-MEL-28 melanoma 122%

O=C(OCc1ccccc1)c1ccccc1
inactive: HCT-15 colon 114% and 103% | HT29 colon 114% and 87.8% | SNB-75 CNS 98.7% | SNB-19 CNS 101% and 92.1% | U251 CNS 99.8% and 105% | PC-3 prostate 107% and 85.4% | SK-MEL-5 melanoma 104% and 101% | UACC-62 melanoma 92.6% and 102% | LOX IMVI melanoma 96.2% | SK-MEL-28 melanoma 106% and 120%

COc1ccc(/C=N/NC(N)=S)cc1
inactive: HCT-15 colon 106% | HT29 colon 102% | SNB-75 CNS 87.7% | SNB-19 CNS 100% | U251 CNS 96.7% | PC-3 prostate 86.9% | SK-MEL-5 melanoma 104% | UACC-62 melanoma 101% | LOX IMVI melanoma 95.8% | SK-MEL-28 melanoma 112%

CC1(C)OC(=O)C(=Cc2ccc(C#N)cc2)C(=O)O1
inactive: HCT-15 colon 109% and 104% | HT29 colon 97.7% and 100% | SNB-75 CNS 97% and 96.4% | SNB-19 CNS 98.9% and 101% | U251 CNS 89.7% | PC-3 prostate 84.3% and 99.2% | SK-MEL-5 melanoma 95.6% | UACC-62 melanoma 101% and 117% | LOX IMVI melanoma 103% | SK-MEL-28 melanoma 114% and 101%

NNc1ncnc2cccc(Cl)c12
inactive: HCT-15 colon 97.8% | HT29 colon 95% | SNB-75 CNS 101% | SNB-19 CNS 103% | U251 CNS 95.4% | PC-3 prostate 93.3% | SK-MEL-5 melanoma 91% | UACC-62 melanoma 92% | LOX IMVI melanoma 94.6% | SK-MEL-28 melanoma 103%

CCCCOC1NC(=O)NC(=O)C1(F)C(=O)OCC (stereo not given)
inactive: HCT-15 colon 70% and 48.2% | HT29 colon 74.1% and 52.3% | SNB-75 CNS 78% and 81.8% | SNB-19 CNS 101% and 82.6% | U251 CNS 91.6% | PC-3 prostate 88.4% and 85.6% | SK-MEL-5 melanoma 81% and 66.9% | UACC-62 melanoma 72% and 52.8% | LOX IMVI melanoma 73.5% and 52.5% | SK-MEL-28 melanoma 83.4% and 70.7%
